# From ChEMBL document CHEMBL3988442, “University of Dundee, Small-Polar-MMV Screening Library” (2021)
# The campaign covered roughly 48,000 compounds. About 13,000 (27%) showed an effect of 50% or more. This is one part of the list.
# Test system: Wolbachia pipientis
# Assay: Anti-Wolbachia Cell-Based Screen
# Assay type: functional
# Design: scale not given: in the data most compounds retested in dose-response had high values
# Conditions: 5 µM
row,SMILES,Percent Effect [%]
1,CNC(=O)CN1CCC(OCc2ccc(Cl)c(Cl)c2)CC1,83.56
2,Fc1ccc(Cc2cccc(C3CCN(C4CCOCC4)CC3)n2)cc1,122.8
3,CC(C)(NCC(=O)NC(=O)NC1CC1)c1ccc2c(c1)OCO2,94.42
4,Cc1c[nH]nc1C1CCN(C(=O)CC2CCCC2)C1 (centres undefined),140.5
5,O=C(NC1CCCCC1)c1c(F)cccc1F,-11.27
6,CCOCc1ccccc1NC(=O)NCC(c1cnn(C)c1)N(C)C (centres undefined),-8.458
7,CN(C)CCN1CCCC12CCN(C(=O)c1ccoc1)CC2.O=C(O)C(F)(F)F.O=C(O)C(F)(F)F,109.3
8,CN1CCCC2(CCN(C(=O)Cn3ncc4ccccc4c3=O)C2)C1=O (centres undefined),88.86
9,CN(C)[C@H]1C[C@@H](Cc2cc(CO)on2)C1(C)C,2.334
10,COC[C@H]1CC[C@H]2[C@H](CCN2C(=O)c2ccncc2F)O1,114.1
11,CC1CN(C(=O)c2ccn(-c3cccc(Cl)c3)n2)CCO1 (centres undefined),3.639
12,COc1cccc(CN2C[C@H]3CC[C@H]2C3)c1OCCN1CCOCC1,3.067
13,O=C(O)C(F)(F)F.O=C1CC[C@H]2[C@H](CCN2c2ncccn2)N1c1ccccc1,99.41
14,CN1CCOC(CNCc2csc(C3CCCCC3)n2)C1 (centres undefined),102.8
15,CN(Cc1csc(-c2ccccc2)n1)Cc1ncccc1C(=O)O,4.154
16,CCNc1ncc(C(=O)N2CCOC(CCCc3ccccc3)C2)cn1 (centres undefined),15.39
17,CC(=O)N(C)CC(=O)Nc1cccc(N2CCN(CC3CC3)CC2)c1,-2.755
18,O=C(c1ccc(-n2ccnc2)cc1)N1CCCC1,15.67
19,COC(=O)c1cccc(S(=O)(=O)NC(=O)COC2CCCCC2)c1,108.7
20,COc1ccc(CNC(=O)Nc2ccc(=O)n(C)c2)cc1,-2.437
21,O=C(CN1C(=O)CCC1=O)N1CCOC2(CCOCC2)C1,13.71
22,COc1ccc(NCc2ccccc2N2CCN(C(C)=O)CC2)cn1,3.995

row,SMILES,Percent Effect [%]
1,c1ccc(-c2noc(CN3CCOC(Cn4cccn4)C3)n2)nc1 (centres undefined),10.47
2,O=C(O)C(F)(F)F.O=C1CCCN1Cc1ncn2c1CN(Cc1cccs1)CCC2,-6.025
3,CCc1nc(CN2CCCC(NCc3nc4cccnc4[nH]3)C2)no1 (centres undefined),-2.824
4,CC(C)(C)CC(NC(=O)c1nc(=O)[nH][nH]1)c1ccc(F)cc1 (centres undefined),-5.789
5,Clc1snnc1CN1CCOC(CNc2cccnn2)C1 (centres undefined),-2.392
6,CC(C)CC(C)(CNC(=O)c1cnccn1)NC(=O)c1cnccn1 (centres undefined),15.43
7,CCOCC1CN(S(=O)(=O)C2CC2)Cc2cnn(C)c21 (centres undefined),-2.389
8,Cc1cc(N2CCCC(O)CC2)n2nc(C)c(C)c2n1 (centres undefined),-2.095
9,Cc1ccc2cc(C(=O)N3CCN(C(=O)N(C)C)CC3)ccc2n1,1.001
10,Cc1cccc(CN2CCc3c(CNC(=O)CC#N)nn(C)c3C2)n1.O=C(O)C(F)(F)F,-9.631
11,N#Cc1ccc(Cn2cncn2)c(F)c1,-14.63
12,CC(C)CN1CCS(=O)(=O)[C@@H]2CCN(S(=O)(=O)CC(C)C)CC[C@@H]21.O=C(O)C(F)(F)F,-0.8095
13,CNC(=O)c1[nH]nc2c1CN(c1cc(C3CCCNC3)nc(C)n1)CC2 (centres undefined),-2.336
14,COc1ccc(CNC(=O)NC(C)Cn2cccn2)cc1O (centres undefined),8.397
15,CN(C)C(=O)NC1COC2(CCN(Cc3ccco3)CC2)C1 (centres undefined),-11.16
16,Cn1cccc1C(=O)N[C@H]1CN(Cc2ccoc2)[C@@H]2CCCO[C@H]12.O=C(O)C(F)(F)F,107.4
17,Cc1cccc(CN2CCN(C(=O)[C@@H]3CSCN3C)CC2)c1,0.2793
18,CC(C)CC(C)NCc1cccnc1N1CCN(c2ccccn2)CC1 (centres undefined),-4.161
19,COc1cccc(CN2CCC(O)(c3ccc(C)cn3)CC2)c1OC,-1.243
20,CC(C)CCC(=O)N1CCN(C(=O)c2ccc(-n3cccn3)cc2)CC1,-3.976
21,CS(=O)(=O)NC1CCN(C(=O)c2ccc(Br)o2)C1 (centres undefined),-2.031
22,N#Cc1cccc(CN2Cc3nccn3CC(CN3CCCC3)C2)c1.O=C(O)C(F)(F)F.O=C(O)C(F)(F)F (centres undefined),90.25

row,SMILES,Percent Effect [%]
1,CCOCCN1CCN(Cc2nnc(C3CC3)o2)CC1C (centres undefined),-16.34
2,Cc1cc(C(=O)N2CCO[C@H]3[C@H](OCCN(C)C)CC[C@@H]32)c(C)[nH]1.O=C(O)C(F)(F)F,104.2
3,Cc1ccc2c(n1)N(CCN(C)C)CCN(C(=O)c1ccsc1)C2,-6.316
4,CC(CNC(=O)N1CCN(Cc2ccon2)CC1)Cc1cccs1 (centres undefined),-18.64
5,Cc1nnc(NC(=O)CN2CCCC(Cn3cncn3)C2)s1 (centres undefined),-2.603
6,Cn1c(=O)[nH]c(=O)n2c(CC(=O)Nc3ccc(Cl)c(Cl)c3)cnc12,103.6
7,O=C1O[C@@H]2CN(Cc3ccccc3)C[C@@H]2N1CCCN1CCOCC1,-2.411
8,Cc1cc(NC(=O)CNC(C)(C)c2ccc3c(c2)OCO3)on1,4.007
9,CN(C)c1ncc(-c2cncnc2)c(C2CNCCO2)n1.Cl (centres undefined),130
10,Cn1ncnc1CNc1ccc2c(c1)N(C(=O)OC(C)(C)C)CCC2,21.04
11,Cc1csc(N2CCCN(C(=O)c3cccs3)CC2)n1,5.258
12,COc1ccc(-c2nnc(C(C)N3CCC4(CC3)OCCO4)o2)cc1 (centres undefined),-10.61
13,NC(=O)c1cc2c(nc1-c1ccc3c(c1)CCO3)CCC2,1.16
14,CN1CC(=O)N(C2CCC2)Cc2c(NC3CCNCC3)ncnc21,107.9
15,Cc1nn(C)c2c(=O)n(CC(=O)Nc3cc(Cl)cc(Cl)c3)nnc12,4.089
16,Cc1cc(CN2CCC(CNC(=O)c3ccc(C#N)cc3)C2)[nH]n1 (centres undefined),-6.827
17,Cc1n[nH]c(-c2ccc(NC(=O)C(C)(C)N3CCN(C)CC3)cc2)n1,-11.99
18,CC(=O)N1CCC(NC(=O)c2cc(Cl)ccc2O)CC1,5.076
19,Cc1ccc(CNC(=O)N2CCCCC2CCNS(C)(=O)=O)cc1 (centres undefined),-22.58
20,CS(=O)(=O)N1CCC(Oc2ccc(C(=O)NCCC(N)=O)cc2Cl)CC1,-24.14
21,CC(C)(C)n1ncc(NCC(O)c2ccc(F)c(F)c2)c(Cl)c1=O (centres undefined),100.9
22,CCc1cccc(CC(=O)NC2CCN(C(=O)NC(C)(C)C)CC2)c1,-13.61

row,SMILES,Percent Effect [%]
1,CCc1cc(NCc2cc(CC(C)C)on2)n2nccc2n1,-11.32
2,CNc1nc(C(=O)N2CCn3nc(C(=O)OC)cc3C2)cs1,99.12
3,CC(C)c1noc(CCNC(=O)NCC2COc3ccccc3O2)n1 (centres undefined),100.4
4,CCc1ccc(-c2ncc3c(n2)N(C)CCN(CCN(C)C)C3=O)cc1,95.82
5,CC(=O)N1CCC(Cc2nccnc2-c2ccnn2C)CC1,105.5
6,OCC1(O)CCCN(Cc2noc(-c3ccccc3)n2)CC1 (centres undefined),104.1
7,CC(C)(O)CCc1ccc(C(=O)N2CCN(CC(F)(F)F)CC2)cc1,0.1309
8,CCCS(=O)(=O)N1CCC(NC(=O)c2ccc(Cl)s2)CC1,8.314
9,CN(Cc1cc(Cl)c2c(c1)OCO2)Cc1cscn1,1.61
10,Nc1nccc(N2C[C@@H](CN3CCCCC3)[C@@H](CO)C2)n1,106.5
11,O=C(Cc1ccccn1)N1CCC2(CC1)CN(c1ncccn1)CCO2.O=C(O)C(F)(F)F.O=C(O)C(F)(F)F,8.931
12,CC(C)[C@H](Nc1nc(C2CCCC2)nc2c1cnn2C)C(N)=O,-0.02427
13,Cc1nccc(C2CN(Cc3cc[nH]n3)CCO2)n1 (centres undefined),-9.06
14,COc1ccc(OC)c(CN(Cc2ccco2)Cc2[nH]cnc2C)c1.O=C(O)CC(O)(CC(=O)O)C(=O)O,125
15,CCOc1ccc(C#N)cc1NCC(=O)NC1(C#N)CCCC1,87.98
16,Cc1cc2n(n1)CC(CNC1CCN(Cc3ccccn3)CC1)CN2 (centres undefined),3.925
17,Cl.O=C(c1ccnc(C2CCNCC2)c1)N1CCCOCC1,107.9
18,COCCOc1ccnc(-c2noc([C@@H]3CCCN3CC3CC3)n2)c1,-13.12
19,CCN(Cc1ccc2c(c1)OCO2)c1ncc(S(N)(=O)=O)s1,-18.45
20,Cc1nc(C2CCCN2C(=O)c2cc3c(s2)CCCC3)no1 (centres undefined),-3.152
21,COc1cccc(CN2CCOC(Cn3nc(C)cc3C)C2)c1 (centres undefined),-2.903
22,CC1CN(C(=O)c2cc(=O)[nH]c3ccc(F)cc23)CCO1 (centres undefined),4.129

row,SMILES,Percent Effect [%]
1,Cc1nn(C)c2cn(C(C)C(=O)NCc3cccnc3)nc12 (centres undefined),6.41
2,N#Cc1cc(NS(=O)(=O)CC2CCCCO2)ccc1F (centres undefined),-2.711
3,Cc1ccc(C(=O)N2CCN(c3ncnc4nc(N)ccc34)CC2)cc1,-17.64
4,N#Cc1ccc(CN(CC(N)=O)C2CCCC2)c(Br)c1,-1.736
5,CC(O)CNC(=O)NCCCN1CCN(c2ncccn2)CC1 (centres undefined),-2.851
6,c1cc(CN2CCCCC2c2ccc(Nc3cnccn3)nc2)ccn1 (centres undefined),159
7,Cc1cccc2cc(CN3CCC(N4CCOCC4)CC3)c(=O)[nH]c12,-9.486
8,CC(C)(C)OC(=O)N1CCC(C(=O)NCCNc2ncccn2)CC1,98.46
9,CCc1cn[nH]c1C1CCCN(C(=O)c2ncoc2C(C)C)C1 (centres undefined),0.179
10,CCS(=O)(=O)c1ccc(N2CCC(NC(=O)C3CCCCC3)CC2)cc1,14.13
11,O=C(O)C(F)(F)F.c1ccc(CN2CCc3ncnc(-c4ccoc4)c3CC2)nc1,-8.699
12,Cc1cccc(NC(=O)c2sc(C)nc2C)n1,165.1
13,CC(C)c1nc(CN(C)C(=O)C2CC(=O)N(Cc3ccncc3)C2)cs1 (centres undefined),6.051
14,O=C(C1CCOCC1)N1CCO[C@H]2[C@@H](OCc3ccncc3)CC[C@@H]21,-9.852
15,CN(C)CCCN(C)c1nccc(N2CCN[C@H]3CS(=O)(=O)C[C@H]32)n1,-10.75
16,CNC(=O)NC(=O)CN1CCC(c2c[nH]c3ccc(OC)cc23)CC1,-6.098
17,Cc1ncc2c(n1)CCN(C(C(N)=O)c1ccccc1)C2 (centres undefined),-10.42
18,COC(=O)[C@H]1C[C@@H](O)CCN1S(=O)(=O)c1ccc(F)cc1F,-1.254
19,Nc1ncncc1-c1noc([C@@H]2CCCN2CC2CC2)n1,-1.832
20,CN(C)C(=O)CCC(=O)NCc1cccnc1-n1cnc2ccccc21,-4.725
21,CCC1CN(CC(=O)NCCOC)CCO1 (centres undefined),-3.161
